# Chronic BCR inh = chronic active BCR signaling inhibition; ABC-DLBCL IkBa-CBG/CBR reporter, luminescence ratio, 4 h; Potency, µM (top dose mostly 46.1 µM), inactives show at the highest dose activity change, negative = inhibition, actives largely listed as inhibitors; 340,000 compounds, 0.05% hits; AID 493014; active = well fitted inhibition curve with a large enough effect in the signal ratio, with a control signal flat, not every such curve was filed as active; inconclusive = small, poorly fitted or top-dose-only effect, or effect the other way, or a change in a side signal; the % refers to the signal ratio;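 note: potency is the fitted concentration of half-maximal effect; plate controls were basal doxycycline-induced cells for no effect and cells given 10 µM MG132 for full effect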
#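 Doxycycline induced both beetle luciferases in TMD8 lymphoma cells; IKK-driven degradation limits the IkappaBalpha-fused green signal, while red luminescence normalises for cell number and nonspecific effects. Compounds tested up to 46 uM, 4 hrs.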
# IL1B secr inh = inhibitors of inflammasome signaling (IL-1 beta secretion). THP-1 LPS/ATP IL-1B secretion, AlphaLISA, 16 h; stronger effect = lower value. activity change, % at 57.5 µM. 360,000 compounds, 4.7% hits. AID 743279; in the data active = activity change below about -50%; inconclusive = mostly about -30% to -49%; note: % is set by controls: 0 for no effect and ±100 for the full control effect
#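 THP-1 cells pretreated 1 hr with compounds (up to 57.5 uM final), then stimulated with LPS (250 ng/mL final) plus ATP (1.25 mM final); secreted IL-1B measured by AlphaLISA after 16 hr, decreased signal indicating inhibition.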
# TDP1 cell noCPT = qHTS for Inhibitors of human tyrosyl-DNA phosphodiesterase 1 (TDP1): qHTS in cells in absence of CPT | DT40 Tdp1-/- hTDP1 cells, no CPT, ATP luminescence, 48 h | 420,000 compounds, 15% hits | Potency, µM (doses to about 46.2 µM), for inactives: at the top dose activity change, negative = growth inhibition, hits mostly inhibitors | AID 686978, 2013; note: potency is the fitted concentration of half-maximal effect; % is set by controls: 0 for no effect and ±100 for the full control effect; nearly all actives have a fitted effect of over 55% in size
#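 Readout: luminescence from CellTiter-Glo after 30 min in the dark at RT. Cells: DT40 Tdp1-/- with stable hTDP1, 400/well. Exposure: compounds alone, ≥48 hr, 37 °C.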
# DT40 TDP1 CPT = DT40-hTDP1 cell growth loss with CPT. Potency, µM (highest dose often 46.2 µM), inactives show at the highest dose activity change, negative = growth inhibition, usual class: inhibitors. 420,000 compounds, 12% hits. chicken DT40 Tdp1-/-;hTDP1 cells + 20 nM CPT, ATP luminescence, 48 h; note: potency is the fitted concentration of half-maximal effect; % is set by controls: 0 for no effect and ±100 for the full control effect; nearly all actives have a fitted effect of over 55% in size
#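 Cell growth measured by CellTiter-Glo luminescence after a minimum 48 h, 37 C compound exposure with 20 nM CPT in Tdp1-knockout DT40 cells stably expressing hTDP1, seeded 400/well; qHTS titration format.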
# MCF10A rerep = induces DNA re-replication in MCF 10a normal breast cells; MCF 10A DNA re-replication, Hoechst nuclear intensity, 48 h; Potency, µM (titrated, usually from 46.1 µM), without a hit: at the highest dose activity, positive = re-replication, hits mostly activators; 350,000 compounds, 2.9% hits; note: potency is the fitted concentration of half-maximal effect; % of control where 0% means no effect; nearly all actives have a fitted effect of over 50% in size
# SW480 rerep = induces DNA re-replication in SW480 colon adenocarcinoma cells; SW480 DNA re-replication, Hoechst DNA content imaging, 48 h; Potency, µM (series often up to 46.1 µM), for inactives: at the highest dose re-replication activation, hits mostly activators; 340,000 compounds, 1.8% hits; AID 624297; note: potency is the fitted concentration of half-maximal effect; % of control where 0% means no effect; nearly all actives have a fitted effect of over 55% in size
#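 Readout is total intensity of Hoechst-stained nuclei, excited at 405 nm and collected at 500-530 nm. Compound treatment lasted 48 hr at 37 C in 5% CO2 before staining.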
# * hit, by the source's call; ? = inconclusive; . = no result given; ! = not active in a repeat; [ ] = remark or other dose. Shown are actives, neighbours in structure and some others; about 19% of the full set was active somewhere. Unless noted, calls come from the whole dose curve; as a rule, active = well fitted curve in the direction sought with a large enough effect; inconclusive = small, poorly fitted or top-dose-only effect, or another doubt; inactive = no such curve, though single readings can be large; an effect the other way counts as inactive or inconclusive.
SMILES,Chronic BCR inh,IL1B secr inh,TDP1 cell noCPT,DT40 TDP1 CPT,MCF10A rerep,SW480 rerep
CC(C)Oc1ccc(C(CCNCc2ccc(O)cc2)c2ccccc2)cc1 (stereo not drawn),?,-91.3*,4.11µM*,5.8µM*,?,18.0%
Cc1cc(C)n(CCCNC(=O)c2ccc(C)c(S(=O)(=O)N3CCOCC3)c2)n1,0.8%,6.0,-6.1%,-0.2%,9.8%,-11.0%
NNCCc1ccccc1,?,0.9,13µM*!,?,?,0.1%
Cc1ccc(-c2c(C#N)c(N)n(-c3ccc(Cl)cc3)c(=O)c2C#N)cc1,.,-21.6,-10.0%,-21.4%,.,.
Cc1cc(=O)oc2cc(OCC(=O)N3CCN(C(=O)C4COc5ccccc5O4)CC3)c(Cl)cc12 (stereo not drawn),-0.2%,0.0,?,?,7.8%,3.3%
CCc1nnc(NS(=O)(=O)c2ccc(NC(=O)c3ccc(C#N)cc3)cc2)s1,3.7%,10.2,-30.1%,14.5%,2.2%,-0.4%
O=C(C1CCN(S(=O)(=O)c2ccc(-n3cnnn3)cc2)CC1)N1CCCCC1,4.2%,27.4,?,-5.3%,6.0%,-5.5%
COc1ccc(S(=O)(=O)N2CCOCC2)cc1NC(=O)C1CCCN1C(=O)c1cccs1 (stereo not drawn),?,-19.1,?,0.259µM*,?,-1.8%
Nc1ncnc2c1ncn2[C@@H]1O[C@H](CO)[C@@H](O)[C@H]1O,?,-2.2,-27.6%,-10.7%,-3.8%,8.3%
O=C(NCCc1nc2ccccc2n1CCCOc1ccccc1)C1CCCCC1,.,.,11.2µM*,10µM*,.,.
Cc1noc(C)c1COc1ccccc1C(=O)N(C)CC(=O)Nc1ccc(F)c(F)c1F,5.4%,6.8,6.8%,12.7%,6.1%,0.9%
COc1ccccc1NC(=O)CN(Cc1ccco1)C(=O)c1ccc(-n2nc(C)cc2C)cc1,-4.9%,-3.8,16.4µM*,?,2.2%,-12.0%
CNC(=O)C1(C)Cc2c(-c3ccc(NC(C)=O)cc3)ccnc2O1 (stereo not drawn),.,3.1,4.6%,5.1%,.,.
CC(C)CC(NC(=O)OC(C)(C)C)c1cn([C@@H](CCC(=O)OC(C)(C)C)C(=O)N2CCN(C(=O)OC(C)(C)C)CC2)nn1 (stereo partly drawn),-15.4%,-5.3,16.4µM*,16.4µM*,-20.2%,0.0%
COc1ccc(S(=O)(=O)N2CCC(N3CCN(Cc4ccccc4)C(=O)C3=O)CC2)cc1,.,.,-4.4%,-20.3%,.,.
O=C(N/N=C/c1ccc(-c2cccc(C(F)(F)F)c2)o1)c1ccccc1O,?,-0.5,8.2µM*,10.3µM*,?,-5.1%
O=c1cnc2cncnc2n1Cc1ccccc1,.,.,7.31µM*,5.8µM*,.,.
N#Cc1cn(N2CCCCC2)c(=O)[nH]c1=O,4.6%,10.7,3.2%,4.1%,-0.2%,3.1%
Nc1c(C(=O)NCCN2CCOCC2)c2nc3ccccc3nc2n1CCc1ccccc1F,?,-62.8*,?,?,3.9%,-1.0%
CC1=C(C(=O)N(C)C)CC(CC(=O)NCc2cccc3ccccc23)C(=O)N1CCCN1CCCC1=O (stereo not drawn),.,11.2,15.8%,20.7%,.,.
CCOc1ccc(N2C(=O)/C(=C\c3ccc(O)c(OC)c3)S(=O)(=O)C2c2cccc([N+](=O)[O-])c2)cc1 (stereo not drawn),8.4%,-2.2,?,18.4µM*,-0.7%,-60.5%
O=C(Nc1cccc(C(F)(F)F)c1)NC1CCCCC1,?,-3.1,?,23.1µM*,4.7%,4.6%
CC(C)(C)Cc1c(-c2cccc(Br)c2)nc2ccc(Cl)cn12,.,-0.3,?,?,.,.
CCc1nc2c(OCc3ccc(C(=O)N(C)C)cc3)cccn2c1N(C=O)Cc1ccccc1,.,-21.3,-16.5%,?,.,.
CCOc1ccc(OCCCC(=O)NCCc2ccc(OC)cc2)cc1,2.9%,34.4,-1.3%,8.3%,7.7%,-42.4%
SMILES,Chronic BCR inh,IL1B secr inh,TDP1 cell noCPT,DT40 TDP1 CPT,MCF10A rerep,SW480 rerep
CCOC(=S)SCC(=O)Nc1nccs1,?,-99.0*,20.6µM*,20.6µM*,?,21.3%
CCn1cc(C(=O)N(C)c2cc(C)ccc2C)c2cc(OC)c(OC)cc2c1=O,.,.,20.6µM*,25.9µM*,.,.
COc1ccc(Nc2c3c(nc4ccccc24)CCCC3)cc1OC,2.3%,-17.9,?,?,2.4%,-0.8%
CC(C)c1cc(NC(=O)c2ccccc2)cc(C(C)C)c1O,?,-56.9*,?,-27.2%,7.6%,-4.7%
CCCCn1c(N)c(S(=O)(=O)c2ccc(C)cc2)c2nc3ccccc3nc21,?,-81.2*,?,-101.3%,3.66µM*,0.651µM*
O=C(Cc1ccccc1)NC1(Cc2ccc(O)cc2)CCCCC1,1.7%,-20.5,-26.3%,-25.4%,2.4%,6.1%
O=C(Cn1ncc2c([nH]c3ccccc32)c1=O)NCc1cccc(Cl)c1,.,.,-13.5%,-3.6%,.,.
CC(=O)Nc1ccc(NC(=O)C(c2ccccc2)c2ccccc2)cc1,4.0%,37.6,7.6%,2.1%,4.9%,23.8%
Cc1cccc(C)c1NC(=O)c1cc(S(=O)(=O)N2CCC3(CC2)OCCO3)ccc1F,.,0.6,-20.0%,-16.4%,.,.
Cc1cc(N2O[C@]34C=C[C@]25C[C@@H](O)CC[C@]5(C)C3CC[C@]2(C)[C@@H]([C@H](C)/C=C/[C@H](C)C(C)C)CC[C@H]24)no1 (stereo partly drawn),4.1%,19.8,9.2µM*,11.6µM*,-13.7%,8.5%
CC(=O)c1sc(NC(=O)CCS(=O)(=O)c2ccc(F)cc2)nc1C,.,-94.1*,2.91µM*,2.59µM*,.,.
CCCCNC(=O)COC(=O)c1ccccc1F,-0.7%,12.5,-10.1%,1.3%,2.3%,-0.2%
CCOC(=O)N1CCN(Cc2nc(N)nc(Nc3ccc(Oc4ccccc4)cc3)n2)CC1,?,-26.8,16.4µM*,?,?,0.5%
CC(Sc1nnc(CC(=O)Nc2ccccc2F)n1C)C(=O)Nc1nccs1 (stereo not drawn),-2.3%,14.3,-26.2%,-2.3%,?,-56.1%
O=C(NCc1ccccc1)C(c1ccccc1F)n1c(=O)c(-c2ccco2)nc2ccccc21 (stereo not drawn),.,-5.3,20.6µM*,?,.,.
CCOC(=O)c1c(C)[nH]c(C)c1S(=O)(=O)N(C)CC(=O)Nc1ccccc1F,-0.3%,-1.8,3.4%,12.2%,-1.8%,-5.2%
Cc1ccc(C)c(-n2c(N)c(C#N)c3nc4ccccc4nc32)c1,.,.,-15.7%,-21.8%,.,.

# From PubChem BioAssay
